# Bioassay records as filed in PubChem.
# This excerpt belongs to a sample that is enriched for hits.
# APEX1 inh – inhibitors of human APE1 endonuclease. P27695. Potency, µM (titrated, usually from 65.8 µM), most hits filed as inhibitors. recombinant APE1, TAMRA/BHQ-2 abasic DNA cleavage fluorescence. AID 2517. 350,000 compounds, 0.35% hits; further: nearly all actives have a fitted effect of over 55% in size
#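 Substrate: short duplex with […] THF abasic site, 5'-TAMRA and 3'-BHQ-2, 50 nM final. APE1 at 0.75 nM, preincubated 15 min RT with compound. Fluorescence increase from first to third read measured activity.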
# L3MBTL1 block – blocks human L3MBTL1. AID 485360. AlphaScreen L3MBTL1–H3K9me1 peptide binding. Potency, µM (top dose mostly 57.1 µM), hits mostly inhibitors. 230,000 compounds, 0.66% hits; further: nearly all actives have a fitted effect of over 60% in size
# Target sequence (Q9Y468 whole entry, looked up): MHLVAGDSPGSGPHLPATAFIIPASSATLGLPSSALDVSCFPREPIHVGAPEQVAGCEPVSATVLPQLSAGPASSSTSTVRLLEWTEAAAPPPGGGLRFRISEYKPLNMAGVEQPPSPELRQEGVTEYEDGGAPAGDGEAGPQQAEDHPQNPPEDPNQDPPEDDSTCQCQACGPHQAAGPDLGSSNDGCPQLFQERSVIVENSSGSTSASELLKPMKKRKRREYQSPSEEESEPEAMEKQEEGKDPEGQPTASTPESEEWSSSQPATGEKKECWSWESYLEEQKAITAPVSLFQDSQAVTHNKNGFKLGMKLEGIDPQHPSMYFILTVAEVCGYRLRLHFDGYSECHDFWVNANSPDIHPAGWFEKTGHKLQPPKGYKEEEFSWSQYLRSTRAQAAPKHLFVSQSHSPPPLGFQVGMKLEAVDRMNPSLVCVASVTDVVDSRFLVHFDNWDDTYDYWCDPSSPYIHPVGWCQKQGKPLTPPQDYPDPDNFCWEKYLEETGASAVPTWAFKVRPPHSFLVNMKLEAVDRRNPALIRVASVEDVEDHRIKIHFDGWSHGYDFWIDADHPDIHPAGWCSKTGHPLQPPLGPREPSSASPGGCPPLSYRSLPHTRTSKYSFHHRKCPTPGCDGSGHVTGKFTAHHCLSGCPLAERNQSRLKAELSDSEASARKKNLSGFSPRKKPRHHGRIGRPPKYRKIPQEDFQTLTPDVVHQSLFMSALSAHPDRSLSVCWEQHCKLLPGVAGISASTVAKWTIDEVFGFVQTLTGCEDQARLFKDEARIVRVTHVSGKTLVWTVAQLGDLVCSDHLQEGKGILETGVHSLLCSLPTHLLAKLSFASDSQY
#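 AlphaScreen assay: L3MBTL1 (50 nM final) was preincubated 30 min at room temperature with biotinylated H3(1-15)K9me1 peptide (75 nM final), then 30 min with library compounds; streptavidin donor and nickel chelate acceptor beads (10 ug/mL final) added, 30 min dark.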
# RECQ1 inh – inhibitors of human RECQ1 DNA helicase | AID 2549 | RECQ1 DNA unwinding, red fluorescence kinetic read | P46063 | 240,000 compounds, 0.54% hits | Potency, µM (top dose mostly 57.3 µM), usual class: inhibitors; further: nearly all actives have a fitted effect of over 30% in size
#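 RECQ1T1 50 nM; forked duplex (20 bp + 30-nt ss tails) 200 nM, ATP 2 mM final; pH 8.0, 2 mM MgCl2, 2.5 ug/ml poly(dI-dC); 15 min compound preincubation; discontinuous kinetic read over 2 h at RT.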
# BLM inh – inhibitors of human Bloom syndrome helicase BLM; 350,000 compounds, 0.2% hits; P54132; recombinant BLM DNA unwinding, fluorescence dequenching; Potency, µM (series often up to 56.1 µM), actives largely listed as inhibitors; further: nearly all actives have a fitted effect of over 35% in size
# JMJD2E inh – inhibitors of human JMJD2E histone demethylase. B2RXH2. JMJD2E catalytic domain, FDH-coupled NADH fluorescence (FDH is formaldehyde dehydrogenase). Potency, µM (doses to about 57.1 µM), usual class: inhibitors. 230,000 compounds, 1.6% hits. AID 2147; active means well fitted inhibition curve with a large enough effect, not every such curve was filed as active; inconclusive means small, poorly fitted or top-dose-only effect, or another doubt; inactive means no such curve, though single readings can be large or run the other way; further: nearly all actives have a fitted effect of over 50% in size
# Hits are given with their value; – = inactive; ? = inconclusive; · = no result shown; ! = a repeat was not active; [ ] = another dose, or the depositor's remark. Unless noted, the call rests on the fitted dose curve; in most records, active means well fitted curve in the direction sought with a large enough effect; inconclusive means small, poorly fitted or top-dose-only effect, or another doubt; inactive means no such curve, though single readings can be large; an effect the other way counts as inactive or inconclusive.
SMILES,APEX1 inh,L3MBTL1 block,RECQ1 inh,BLM inh,JMJD2E inh
COc1ccc2nc(NNC(=O)c3cc(=O)c4ccccc4o3)sc2c1,–,–,–,–,31.6µM
CC(C)(C)C(=O)CSc1nc2c(c(-c3cccs3)c1C#N)CCC2,–,–,–,–,–
O=C(CSc1nc2c(cnn2-c2ccc(F)cc2)c(=O)[nH]1)N1N=C(c2cccs2)CC1c1ccc(F)cc1 (centres undefined),–,–,–,–,5µM
C=Cc1cccc(NC(=O)c2ccc(NC(=O)c3ccco3)cc2)c1,–,·,·,–,·
COc1ccc(/C=N/NC(=O)CSc2nnc(C)n2-c2ccccc2)c(OC)c1OC,–,–,–,–,–
CC1=C(C(=O)N2CCOCC2)C(c2ccc(O)cc2)NC(=S)N1 (centres undefined),–,–,–,–,–
O=C(NCc1ccccn1)c1coc(=O)c(Br)c1,–,14µM,–,–,?
Cc1ccc(Cn2nnc3c(=O)[nH]c(C4CCN(S(=O)(=O)c5ccc(C)cc5)CC4)nc32)cc1,–,·,–,–,–
O=c1[nH]c2ccccc2c2nc3ccccn3c12,–,–,–,–,?
CCCCCC(=O)Cc1cc(O)cc2c1C(=O)Oc1cc(O)c(C(=O)O)c(CCCCC)c1O2,–,·,16µM,?,?
CC[C@]12c3[nH]c4cc(CCC(=O)N(C)C)ccc4c3CCN1C(=O)[C@@H](CC(=O)NCCCOC)C[C@@H]2C(=O)N1CCN(C(=O)C2CC2)CC1,21µM,–,·,·,·
Cc1ccc(C(=O)NCC(=O)N2CCN(c3ccccc3)CC2)cc1,–,–,·,–,·
Cn1cnnc1SCC(=O)c1ccc(O)c(O)c1,–,–,–,–,10µM
CCN(CC)c1ccc(NC2CC(=O)N(CCc3ccc(OC)cc3)C2=O)cc1 (centres undefined),–,·,?,–,13µM
COc1cc(/C=N/NC(=O)c2cccc([N+](=O)[O-])c2)cc(OC)c1O,–,·,–,–,–
Cc1ccc(/C=[N+](\[O-])c2ccc(N(C)C)cc2)c2nsnc12,–,?,–,–,14µM
CC(C)C(=O)c1ccc(O)c(O)c1,–,–,?,–,25µM
CC1CCN(S(=O)(=O)c2ccc3c(c2)CCC(=O)N3CC(=O)Nc2cccc(C#N)c2)CC1,4.7µM,?,·,–,·
CC1=C(C#N)C(=O)NC(=O)/C1=C\c1ccc(-c2ccc(C)cc2[N+](=O)[O-])o1,?,25.1µM,–,–,?
COc1cccc(OCCOc2ccc(/C=C3\C(=N)N4N=C(S(C)(=O)=O)SC4=NC3=O)cc2OC)c1,–,·,·,–,·
O=C(CSc1nccc(=O)[nH]1)N1CCc2ccccc2C1,–,·,–,–,–
CCc1ccc(S(=O)(=O)/N=C2/C=C(Sc3ncn[nH]3)C(=O)c3ccccc32)cc1,?,?,?,22µM,3.5µM
O=c1c2cc([N+](=O)[O-])ccc2nc2n1CCCC2,–,·,·,–,·
CC(=O)Nc1ccc(SCC(=O)c2ccc(Br)s2)cc1,–,·,·,–,·
O=c1/c(=C\c2cc([N+](=O)[O-])cc([N+](=O)[O-])c2O)sc2nc3ccccc3n12,35.5µM,·,14.1µM,–,?
SMILES,APEX1 inh,L3MBTL1 block,RECQ1 inh,BLM inh,JMJD2E inh
O=C1CC(c2ccc(O)c(O)c2)Oc2c1ccc(O)c2O (centres undefined),0.13µM,·,1.6µM,4µM,6.3µM
C=CCn1c(SCC(=O)c2ccc(O)c(O)c2)nnc1-c1ccccc1OC,–,–,?,–,10µM
CCn1c(C)nc2cc(C(=O)N/N=C/c3cccc(O)c3O)ccc21,–,?,–,–,3.5µM
CC(=O)OC[C@]12CC[C@H]3[C@@](C)(CC[C@H]4C(C)(C)CCC[C@]34C)[C@@H]1C[C@H](C1=CC(=O)O[C@H]1OC(C)=O)O2,9.5µM,–,·,·,·
CCCN(CCC)c1nc2ccccc2nc1C(C#N)C(=O)OCCOC (centres undefined),–,·,–,–,?
N#C/C(=C\c1ccc(O)c(O)c1)C(=O)NCCCCc1ccccc1,?,·,10µM,?,4.5µM
COc1ccc(S(=O)(=O)Nc2cc(Sc3ncn[nH]3)c(O)c3ccccc23)cc1,?,·,–,?,?
COc1cccc(/C=N/NC(=O)c2ccc(=O)n(C)c2)c1O,–,–,–,–,11.2µM
CCc1ccc(S(=O)(=O)/N=C2\C=CC(=O)c3ccccc32)cc1,–,·,–,–,–
O=c1[nH][nH]cc1C=Nc1ccccc1Cl,–,–,–,–,–
Cc1nc2ccccc2c(=O)n1/N=C/c1ccc2ccccc2c1O,–,32µM,–,–,?
CC(=O)c1ccc(N2CCN(c3ccc(S(=O)(=O)N4CCN(C)CC4)cn3)CC2)cc1,–,–,–,–,–
CC(C)(C)c1ccccc1NC(=O)Cn1cnc2cc([N+](=O)[O-])ccc2c1=O,–,–,–,–,–
Cc1cccc(N2CCN(C(=O)C3CCN(c4nnc(-n5cccc5)s4)CC3)CC2C)c1 (centres undefined),–,–,–,–,–
Cc1sc2ncnc(N/N=C/c3ccc(O)cc3)c2c1C,–,–,–,–,–
COc1cccc(/C=N/NC(=O)c2ccc(=O)[nH]n2)c1O,–,–,–,–,12.6µM
Nc1ccc2c(c1)C(=O)C(=O)c1ccccc1-2,–,·,–,?,–
O=C(/C(=N/O)n1cncn1)c1ccccc1Cl,–,–,–,–,–
COc1ccc(C(CC(=O)N2CCCC2)c2c(OC)cc(OC)c3ccc(=O)oc23)cc1 (centres undefined),–,·,–,–,?
CC(C)CN1CCN(Cc2cc(F)ccc2-n2cccn2)CC1CCO (centres undefined),–,–,–,–,–
Cc1nc(C)c(N)c(=O)[nH]1,–,–,–,–,–
O=C(CSc1nnc2c(n1)[nH]c1ccc(S(=O)(=O)N3CCOCC3)cc12)Nc1ccccc1Cl,–,–,–,–,?
COc1cccc(/C=N/NC(=O)CSc2nnc(C)n2-c2ccccc2)c1O,–,–,–,–,28µM
CCOc1ccccc1Nc1nnc(Cc2ccccc2Cl)c(=O)[nH]1,–,–,–,–,–
COc1ccc(/C=C2\CCCC(C(=O)C(F)(F)F)=C2O)cc1OC,–,·,–,–,25µM
SMILES,APEX1 inh,L3MBTL1 block,RECQ1 inh,BLM inh,JMJD2E inh
Cc1sc2ncn(CC(=O)OC(C)C)c(=O)c2c1C,–,·,–,–,–
COC(=O)CCC(=O)OC1(C)C(=O)C=C2C=C(C3CC3)N(C3CCCCC3)C=C2C1=O (centres undefined),–[12.4 µM],·,–[11.5 µM],–[12.4 µM],16µM!
COc1ccccc1-n1c2nc3ccccc3nc2c2c(=O)n(-c3cc(C)cc(C)c3)cnc21,–,–,–,–,–
S=c1[nH]c2ccccc2s1,–,·,–,–,20µM
COc1ccc(N2CCN(CC(O)COC(C)(C)C)CC2)cc1 (centres undefined),–,–,–,–,25µM
CCN(CC)c1ccc2cc(C(=O)Nc3ccccn3)c(=O)oc2c1,–,–,–,–,4.5µM
